Results as given in PubChem BioAssay AID1159580 (chemical genetic matrix, 2015).
The whole screen tested about 5,500 compounds, of which about 2,000 (36%) were called active. Another 18% or so got no clear call; they are omitted. Cut-off read from the data, not from the text of the source: active = normalized growth mostly below about 0.91 (no sharp cut-off); inconclusive = no clear call, values can overlap the other calls; inactive = mostly above about 0.92. This is one part of the list.

Test: chemical genetic growth profiling, strain panel (AID 1159580);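 note: tested at 20 µM; growth read once vehicle control cultures reached saturation at 30 °C; 1 = growth at the plate median or of vehicle wells; lower values mean less growth of the strain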
Conditions: S. cerevisiae deletion strains, growth OD
[1] = locus YCL061C, strain MRC1 (second series), active compounds read low
[2] = locus YDR363W, strain ESC2, active compounds read low
[3] = locus YER002W, strain NOP16, active compounds read low
[4] = locus YGR229C, strain SMI1, active compounds read low
[5] = locus YJR075W, strain HOC1, active compounds read low
[6] = locus YMR307W, strain GAS1, active compounds read low
[7] = locus YNL197C, strain WHI3, active compounds read low
[8] = locus YNL224C, strain SQS1, active compounds read low
[9] = locus YOR083W, strain WHI5 (second series), active compounds read low
[10] = locus YPL241C, strain CIN2, active compounds read low

Measured: normalized growth

CCCN(CCC)[C@H]1CCc2c(F)ccc(O)c2C1
inactive: [1] 1 | [2] 1.01 | [3] 0.998 | [4] 1.02 | [5] 1.01 | [6] 0.993 | [7] 0.979 | [8] 0.995 | [9] 1.01 | [10] 1
active: locus YNL128W, strain TEP1, active compounds read low 0.428

CCCN(CCC)[C@@H]1CCc2cccc(O)c2C1
inactive: locus YAL040C, strain CLN3, active compounds read low 1.04 | [1] 0.995 | locus YDR150W, strain NUM1, active compounds read low 0.989 | [2] 0.997 | [3] 0.977 | locus YGR078C, strain PAC10, active compounds read low 0.981 | [4] 1.07 | [5] 1.02 | locus YMR263W, strain SAP30, active compounds read low 1 | [6] 1.03 | locus YNL153C, strain GIM3, active compounds read low 0.953 | locus YNL175C, strain NOP13, active compounds read low 0.998 | [7] 0.974 | [8] 1 | [9] 1.01 | locus YPL055C, strain LGE1, active compounds read low 1.01 | [10] 1

CN(C)CC(=O)OC[C@@H](O)[C@@H](O)[C@H](O)[C@@H](O)C(=O)O
inactive: locus YHR030C, strain SLT2, active compounds read low 0.956 | locus YHR079C, strain IRE1, active compounds read low 0.944 | locus YJL095W, strain BCK1, active compounds read low 0.954 | locus YJR066W, strain TOR1, active compounds read low 0.924 | locus YLR113W, strain HOG1, active compounds read low 0.956 | locus YNL183C, strain NPR1, active compounds read low 0.896 | locus YOR231W, strain MKK1, active compounds read low 0.964 | locus YPL256C, strain CLN2, active compounds read low 0.969
